Screening results (PubChem)
A selection: hits, their analogues and other compounds. The true share with any hit is near 19%.
HT1080NT lethal – kills 2HG-producing HT-1080-NT fibrosarcoma cells; HT-1080-NT fibrosarcoma viability, CellTiter-Glo ATP luminescence, 48 h; Potency, µM (series often up to 46.1 µM), inactives show at the top dose activity, negative = less viability, actives largely listed as cytotoxic; 360,000 compounds, 1.6% hits; AID 686970;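 further: NT is the 2HG producing partner of a matched IDH1 knockdown line; potency means the concentration at half of the fitted maximal effect; 0% = DMSO-treated cells and -100% = media-only wells without cells; nearly all actives have a fitted effect of over 55% in size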
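Read-out is CellTiter-Glo luminescence after 10 minutes at room temperature, following 48 hours' compound treatment of HT-1080-NT cells (750 cells/well, RPMI, 5% FBS, 37 degrees C).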
IL-1B inflam inh – blocks inflammasome-driven IL-1 beta release | activity change, % at 57.5 µM | THP-1 LPS/ATP IL-1B secretion, AlphaLISA, 16 h; stronger effect = lower value | AID 743279 | 360,000 compounds, 4.7% hits; in the data active means activity change below about -50%; inconclusive means mostly about -30% to -49%
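Secreted IL-1B measured by AlphaLISA bead assay after 16 h compound exposure of THP-1 cells; compounds (final up to 57.5 uM) added 1 h before LPS (250 ng/mL) and ATP (1.25 mM) stimulation; lower signal means less secretion.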
TDP1 cell noCPT – qHTS for Inhibitors of human tyrosyl-DNA phosphodiesterase 1 (TDP1): qHTS in cells in absence of CPT | DT40 Tdp1-/- hTDP1 cells, no CPT, ATP luminescence, 48 h | Potency, µM (top dose mostly 46.2 µM), for the others: at the highest dose activity change, negative = growth inhibition, usual class: inhibitors | 420,000 compounds, 15% hits; further: potency means the concentration at half of the fitted maximal effect; nearly all actives have a fitted effect of over 55% in size
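DT40 Tdp1-/-;hTDP1 cells, no CPT (DMSO vehicle only), 400 cells/well; compounds pin-transferred; ≥48 hr, 37 °C; CellTiter-Glo 30 min RT dark, luminescence read.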
HT1080 IDH1KD tx – HT-1080 IDH1 knockdown cell toxicity (counter line); HT-1080 IDH1 knockdown viability, ATP luminescence, 48 h; Potency, µM (titrated, usually from 46.1 µM), for the others: top-dose activity, negative = toxicity, usual class: cytotoxic; 360,000 compounds, 2% hits; AID 686971;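 further: potency means the concentration at half of the fitted maximal effect; 0% = DMSO wells and -100% = cell-free medium wells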
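Viability of IDH1-knockdown HT-1080 fibrosarcoma cells was assessed by CellTiter-Glo after 48 h at 37 °C with titrated compound; concentration-effect curves were classified by fit quality and response size.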
DT40 TDP1 CPT – DT40-hTDP1 cell growth loss with CPT; 420,000 compounds, 12% hits; chicken DT40 Tdp1-/-;hTDP1 cells + 20 nM CPT, ATP luminescence, 48 h; Potency, µM (titrated, usually from 46.2 µM), inactives show at the top dose activity change, negative = growth inhibition, usual class: inhibitors; further: potency means the concentration at half of the fitted maximal effect; nearly all actives have a fitted effect of over 55% in size
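Chicken DT40 Tdp1-/- cells complemented with human TDP1, 400 cells/well, exposed to compounds plus 20 nM camptothecin for at least 48 h at 37 C; viability read as ATP content by CellTiter-Glo luminescence.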
* marks the source's active call; other numbers are inactive results; u = inconclusive; x = no result shown; [ ] = dose if it differs, or a comment. Unless noted, the call rests on the fitted dose curve; in most records, active means well fitted curve in the direction sought with a large enough effect; inconclusive means small, poorly fitted or top-dose-only effect, or another doubt; inactive means no such curve, though single readings can be large; an effect the other way counts as inactive or inconclusive. Unless noted, on the % scale 0 is the no-effect control and ±100 the full control effect.

SMILES | HT1080NT lethal | IL-1B inflam inh | TDP1 cell noCPT | HT1080 IDH1KD tx | DT40 TDP1 CPT
O=C(CCC(=O)Nc1cc(C(F)(F)F)ccc1Cl)N/N=C\c1cc([N+](=O)[O-])ccc1O | u | 81 | 8.2µM* | -13% | 10µM*
COc1ccc(-c2nc3ccccc3c(=O)n2O)cc1 | u | -22 | 26% | u | -14%
CC(=O)c1nn(-c2ccc(C(F)(F)F)cc2)c(=O)[nH]c1=O | 2% | 16 | -17% | -2% | 19%
COc1ccc(CNC(=O)c2ccc(NC(=O)N3CCCCc4ccccc43)cc2)cc1 | x | x | 18µM* | x | u
Oc1cccc2ccc(N3CCOCC3)nc12 | 17% | u | 4% | 16% | -1%
N/C(=N\c1nc2c(c(=O)[nH]1)CCCC2)Nc1ccccc1Sc1ccccc1 | 12% | 29 | 20µM* | 8% | 11µM*
O=C(C1CCCN(S(=O)(=O)c2cccs2)C1)N1CCN(c2cccc(Cl)c2)CC1 (centres undefined) | x | x | 15µM* | x | 21µM*
CCOC(=O)C1=C(CP(=O)(c2ccccc2)c2ccccc2)NC(=O)NC1c1ccc(OC)cc1 (centres undefined) | 0% | 13 | -14% | -7% | -15%
O=C(Nc1ccccc1C(F)(F)F)N1CCCCCC1 | 20% | 22 | -6% | 11% | -4%
COc1cc(C(=O)CC2(O)C(=O)N(Cc3ccccc3Cl)c3ccccc32)cc(OC)c1OC (centres undefined) | x | x | 5.2µM* | x | 5.8µM*
O=C(c1ccco1)N1CCN(C(c2ccc(Cl)cc2)c2nnnn2Cc2ccccc2)CC1 (centres undefined) | -22% | -51* | -24% | -17% | -22%
O=C(CS(=O)Cc1ccco1)NC/C=C\COc1cc(CN2CCCCC2)ccn1 (centres undefined) | x | x | -19% | x | -16%
COc1ccccc1NC(=O)CN(Cc1ccco1)C(=O)c1cc(Cl)c(OC)c(OC)c1 | -3% | 3 | u | 1% | u
COc1cccc(CNC(=O)COC(=O)c2cccc(S(=O)(=O)N3CCCC3)c2)c1 | 5% | 9 | -5% | 1% | 0%
CCOP(=O)(OCC)c1nc(-c2cccc([N+](=O)[O-])c2)oc1N1CCCCC1 | -1% | 0 | 21µM* | 0% | u
CCOc1ccccc1NC(=O)CCC(=O)Nc1ccccc1OCC | 1% | 27 | -6% | -1% | 4%
O=[N+]([O-])c1ccc(Cl)cc1N1CCCC1 | 23% | 0 | 1% | 7% | -2%
CCOc1ccc(/C=N/NC(=O)c2ccccc2Cl)cc1CN1CC2CC(C1)c1cccc(=O)n1C2 (centres undefined) | -28% | -4 | u | -19% | u
CN(C)c1ccc(/C=N/n2c(-c3ccccc3Br)n[nH]c2=S)cc1 | 8% | -14 | -24% | 15% | 14%
COC(=O)c1cn([C@@H]2C[C@@H](C(=O)Nc3cccc(SC)c3)N(C3CCCCCC3)C2)nn1 | x | x | -19% | x | 4%[9.04 µM]
COc1ccc(Cc2nc3c4c(ncn3n2)Oc2c(ccc3ccccc23)C4c2ccc(OC)c(OC)c2)cc1 (centres undefined) | 23% | 2 | u | 22% | -18%
COc1ccc(CCN=C(N)NS(=O)(=O)c2ccc(C)c(C)c2)cc1 | -3% | -19 | -25% | -19% | 9%
Cc1ccc(S(=O)(=O)N2C[C@]3(O)C[C@@H]4C(=O)N(c5ccccc5)C(=O)[C@@H]4C[C@]3(OC(=O)NCC3CCCCC3)C2)cc1 | -5% | -5 | 4% | -2% | 0%
Cc1cc(=O)n(C(C)C(=O)N2CCCc3ccccc32)c2c1c(C)nn2-c1ccccc1 (centres undefined) | x | x | u | x | 16µM*
COC(=O)Cn1cnc2scc(-c3ccc(C)cc3)c2c1=O | -1% | 6 | -2% | 1% | 15%
SMILES | HT1080NT lethal | IL-1B inflam inh | TDP1 cell noCPT | HT1080 IDH1KD tx | DT40 TDP1 CPT
CC1CCCCC1NC(=O)CCNS(=O)(=O)c1ccc2c(c1)CCC(=O)N2 (centres undefined) | 6% | 16 | -5% | 2% | -19%
Cc1ccc(NS(=O)(=O)c2cc(C(=O)N(C)C3CCN(C)CC3)ccc2Cl)cc1Cl | -10% | -20 | u | -1% | -4%
COc1cc(NC(=O)NCc2ccncc2)cc(OC)c1OC | 15% | -1 | -2% | 11% | 5%
CS(=O)(=O)Nc1c(O)ccc2c1CCCC2C1=NCCN1 (centres undefined) | x | x | 11% | x | -5%
O=C(CNC(=O)C(c1ccccc1)c1ccccc1)N/N=C/c1ccc(O)cc1O | u | 234 | 6.5µM* | 7.3µM* | 5.8µM*
COc1ccc(OC)c(Nc2nc(C)nc3c2oc2ccccc23)c1 | -4% | 10 | 21µM* | -3% | 23µM*
COc1cc(-c2ccc(NC(=O)CN3CCC(C)CC3)c(OC)c2)ccc1NC(=O)CN1CCC(C)CC1 | -28% | -1 | 18µM* | -30% | 23µM*
COc1ccc(-c2nc(C(N)=O)c3[nH]c(=O)n(-c4cccc(C)c4)c3n2)c(OC)c1 | -12% | -9 | 23µM* | -10% | u
CCS(=O)(=O)N1CCc2cc(C(=O)N3CCN(c4cccc(C(F)(F)F)c4)CC3)ccc21 | x | x | 23µM* | x | u
COc1ccc(CNC(=O)C2(C)Cc3c(-c4ccc(N(C)C)cc4)ccnc3O2)cc1OC (centres undefined) | -1% | 24 | u | -7% | u
CCN(CC)c1ccc(C2NC(=O)c3ccccc3N2)cc1 (centres undefined) | u | 39 | 13µM* | u | 7.3µM*
O=C(Cc1cccs1)NCCSc1c(-c2ccc(Cl)cc2)[nH]c2ccccc12 | u | -17 | 13µM* | u | 18µM*
CC1CCN(Cc2ccc(-c3nn[nH]n3)cc2)CC1 | -2% | 13 | 0% | 16% | -20%
CC(C)c1ccc(Nc2ncnc3onc(-c4ccc(F)cc4)c23)cc1 | x | x | u | x | 18µM*
Cc1cccc(N2CCN(C(=O)c3ccccc3SCC(=O)N3CCCC3)CC2)c1C | -4% | 0 | 13µM* | -5% | 9.2µM*
CC(C)(C)c1ccc(C(=O)N2CCN(c3nc4ccccc4o3)CC2)cc1 | 8% | 16 | 6.5µM* | 17% | 9.2µM*
O=C(O)COc1ccccc1/C=N/NC(=O)c1cc(-c2ccc(Cl)cc2)nc2ccccc12 | -8% | 0 | 6.5µM* | 0% | -14%
Cc1ccc(NC(=O)CS(=O)(=O)c2nc(-c3ccc(C)cc3)cn2-c2ccc(C)cc2)cc1 | x | x | 15µM* | x | 21µM*
